# Assay results from PubChem BioAssay.
# Active and inactive are the calls of the source. The rule behind the calls is not given here.
# Test: blockers of DNA damage checkpoint Chk1 activation – imaging, HeLa, hydroxyurea, phospho-Chk1 antibody, percent positive cells, primary screen (AID 1186)
# Details: hydroxyurea-induced phospho-Chk1 immunofluorescence imaging, higher = more signal
row,Compound,z-score
1,C=C(C(=O)CC[C@@H](OC(=O)c1cccnc1)c1ccccc1OCCO)C(C)C,0.434 (inactive)
2,NCCCCCNC(=O)[C@@H]1C[C@@H]2C(=O)N[C@@H](Cc3ccccc3)C(=O)N2[C@@H]1c1ccc(O)cc1,0.296 (inactive)
3,CCCCCCc1nc(-c2ccc(OC)nc2)cc2c1[Si](C(C)C)(C(C)C)O[C@H]2c1ccccc1,-0.732 (inactive)
4,C[N+](C)(C)CCCCNC(=O)[C@@H]1C[C@@H]2C(=O)N[C@@H](Cc3ccccc3)C(=O)N2[C@@H]1c1cccc(OCCO)c1,0.367 (inactive)
5,COc1cc2c(cc1O)C(c1cccs1)N(C)CC2 (configuration not stated),-0.428 (inactive)
6,C[C@@]1([C@@H](NC(=O)c2ccc(-c3ccccc3)cc2)c2ccc(Cl)cc2)C[C@H]1C1CCCCC1,-0.273 (inactive)
7,Cc1ccc(S[C@]2(C(=O)O)CC(=O)N(C(C)C)[C@@H]2c2ccc(CO)cc2I)cc1,-0.366 (inactive)
8,CN1C(=O)C2C=CC(C(O)C3CC=CCC3)N(N(c3ccccc3)c3ccccc3)C2C1=O (configuration not stated),0.451 (inactive)
9,O=C1NC(=O)C2C1C=CC(C(O)c1cccs1)N2Nc1ccc(Cl)cc1Cl (configuration not stated),-0.266 (inactive)
10,C=CCC(OC(C)=O)[C@@H]1[C@@H](N(Cc2ccc(-c3ccccc3)cc2)C(=O)Cc2ccc(OC)cc2)c2cc(OCCCO)ccc2N1C(=O)Cc1ccc2ccccc2c1 (some centres not stated),0.802 (inactive)
11,CC(C)C[C@@H]1NC(=O)[C@@H]2C[C@H](C(=O)NCc3ccc(F)cc3)[C@H](c3cccc(OCCO)c3)N2C1=O,0.465 (inactive)
12,C=CCC(OC(C)=O)[C@@H]1[C@@H](N(Cc2ccc(-c3ccccc3)cc2)C(=O)c2cccc3ccccc23)c2cc(OCCCO)ccc2N1C(=O)c1ccc(-c2ccccc2)cc1 (some centres not stated),-0.627 (inactive)
13,CCCC[C@H]1OB(O)C[C@H]2C1=C(COC)Cn1c(=O)n(-c3ccccc3)c(=O)n12,-0.503 (inactive)
14,O=C1NC(=O)C2C1C=CC(C(O)c1cc(C(F)(F)F)cc(C(F)(F)F)c1)N2Nc1ccccn1 (configuration not stated),0.429 (inactive)
15,CC1CC/C=C\[C@H]2OC34C=CCN(Cc5ccccc5)C(=O)[C@H]3N(CCCO)C(=O)[C@@H]4C2C(=O)O1 (some centres not stated),-0.364 (inactive)
16,C=C(CC1([C@@H](NP(=O)(c2ccccc2)c2ccccc2)[C@H]2C[C@@H]2CCCC)CC1)c1ccccc1,0.779 (inactive)
17,CC(C)N1C(=O)c2ccccc2[C@](C)(C(=O)NCCN2CCOCC2)[C@@H]1c1ccc(CO)cc1,-0.155 (inactive)
18,[N-]=[N+]=NCc1ccccc1[C@@H]1OC(c2ccc(OCCCO)cc2)=N[C@]1(Cc1ccccc1)C(=O)NCC(O)CO (some centres not stated),-0.0268 (inactive)
19,Cc1ccc(S[C@]2(C(=O)NCCCN(C)C)CC(=O)N(Cc3ccccc3C(F)(F)F)[C@@H]2c2ccc(CO)cc2)cc1,-0.0292 (inactive)
20,[N-]=[N+]=Nc1ccccc1[C@@H]1OC(c2ccc(OCCCO)cc2)=N[C@]1(Cc1ccccc1)C(=O)N1CCOCC1,-0.208 (inactive)
21,Cc1nc2cc(Br)ccc2c(=O)o1,-0.131 (inactive)
22,CC1CC/C=C\[C@H]2OC34C=CCN(C(C)(C)C)C(=O)[C@H]3N(C(C)CO)C(=O)[C@@H]4C2C(=O)O1 (some centres not stated),0.714 (inactive)
23,C=CCOC(=O)[C@@H]1[C@H]2C(=O)O[C@H](c3ccccc3)[C@H](c3ccccc3)N2[C@H](c2ccc(OCCOC(=O)[C@H]3C[C@H]4C(=O)N5CCC[C@H]5C(=O)N4[C@H]3c3ccc(O)cc3)cc2)[C@@]12C(=O)Nc1ccc(I)cc12,-0.0415 (inactive)
24,C=C(/C(=C/C[C@H](OC(C)=O)c1ccccc1OCCO)c1cnc2ccccc2c1)C(C)C,0.284 (inactive)
25,CCCCN1CC=CC23O[C@@H]4C=CCCOC(=O)C4[C@H]2C(=O)N(CCCCCCO)[C@@H]3C1=O (some centres not stated),0.809 (inactive)
26,COc1ccc(C#Cc2ccc3c(c2)[C@]2(C(=O)N3)[C@H](C(=O)NC[C@H](O)c3ccccc3)[C@H]3C(=O)O[C@H](c4ccccc4)[C@H](c4ccccc4)N3[C@@H]2c2ccc(O)cc2)cc1,-0.371 (inactive)
27,O=C(c1ccccc1)N1C(=O)[C@]2(COC(c3ccc(OCCCO)cc3)=N2)Cc2ccccc21,-0.255 (inactive)
